What all share (test): NCI-60 one-dose screen, 48 h (100 = growth as untreated, 0 = no growth, -100 = all killed)
One test relates to NCI-H23 lung. Particulars: 10 µM unless noted.
The next test relates to NCI-H226 lung. Conditions: 10 µM unless noted.
Another test concerns NCI-H322M lung. Particulars: 10 µM unless noted.
The subject of a further test is NCI-H460 lung. Particulars: 10 µM unless noted.
The subject of a further test is HOP-92 NSCLC. Particulars: 10 µM.
The next test has as its system NCI-H522 lung. Conditions: 10 µM.
A further test deals with A549/ATCC NSCLC. Particulars: 10 µM unless noted.
The subject of another test is 786-0 renal. Conditions: 10 µM unless noted.
In the next test the test system is COLO 205 colon. Conditions: 10 µM unless noted.
In another test the test system is DU-145 prostate. Particulars: 10 µM unless noted.
The next test concerns K-562 leukemia. Particulars: 10 µM unless noted.
Another test relates to MALME-3M melanoma. Conditions: 10 µM unless noted.
The subject of another test is MDA-MB-231 breast. Particulars: 10 µM unless noted.
For another test, the system named is RXF 393 renal. Particulars: 10 µM unless noted.
The subject of a further test is SF-268 CNS. Conditions: 10 µM unless noted.
The next test has as its system SF-295 CNS. Particulars: 10 µM unless noted.
A further test deals with SF-539 CNS. Particulars: 10 µM unless noted.
In a further test the test system is UACC-257 melanoma. Conditions: 10 µM unless noted.
The test system of the next test is M14 melanoma. Particulars: 10 µM unless noted.

Drawing on PubChem BioAssay (NCI), this text covers growth for 8 molecules.

About 83,000 compounds went through this panel and 20% of them were active in at least one assay; those are over-represented in the sample as a whole.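 Cells were grown in 96-well plates and exposed to the test compound at a single concentration for 48 hours; results are reported as percent growth, with values below 10 considered active.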 Unmarked numbers belong to inactive results. The source made the active and inactive calls.

As to `c1cc(C2CCCCC2)ccc1OCCCCCCN1CCNCC1`, the growth with NCI-H23 lung was 42.3%; with NCI-H226 lung, 81.9%; in the test on NCI-H322M lung, 82%; in the test with NCI-H460 lung, -7.36% (active); in the test with HOP-92 NSCLC, 6.55% (active); with NCI-H522 lung, 77.7%. Also, the growth in the test with A549/ATCC NSCLC is 36.5%; in the test on 786-0 renal, 58.3%; with COLO 205 colon it was -52.2% (active); in the test on DU-145 prostate, 17.9%; in the test on K-562 leukemia, -42.1% (active); with MALME-3M melanoma, 52.7%. Besides, the growth is 33.4% in the test with MDA-MB-231 breast; 32% in the test with RXF 393 renal; 54.5% in the test on SF-268 CNS; 73.1% in the test on SF-295 CNS; 32.4% in the test with SF-539 CNS; 73.1% with UACC-257 melanoma. In addition, the growth with M14 melanoma is 40.3%.

Consider `C#CCCCCCCC[C@@H]1OC(=O)[C@H]([C@@H](C)CC)NC(=O)[C@H]([C@@H](C)CC)NC(=O)CC(=O)[C@@H]1C`, for which the growth is 99.8% in the test with NCI-H23 lung; 89% with NCI-H226 lung; 99.6% in the test on NCI-H322M lung; 103% in the test on NCI-H460 lung; 78.1% in the test on HOP-92 NSCLC; 92.5% in the test with NCI-H522 lung. The growth with A549/ATCC NSCLC was 105%; with 786-0 renal it was 101%; with COLO 205 colon it was 112%; in the test on DU-145 prostate, 106%; in the test on K-562 leukemia, 96.5%; with MALME-3M melanoma, 92.9%. Besides, the growth with MDA-MB-231 breast was 89.9%; with RXF 393 renal it was 104%; in the test on SF-268 CNS, 91.9%; with SF-295 CNS, 98.9%; in the test on SF-539 CNS, 97.5%; in the test on UACC-257 melanoma, 117%. Besides, the growth in the test on M14 melanoma is 93.9%.

Turning to `O=C1/C(=C/c2ccc(Cl)cc2)CCC/C1=C\c1ccc(Cl)cc1`, the growth in the test with NCI-H23 lung is 70.7%; with NCI-H226 lung it was 104%; in the test on NCI-H322M lung, 99.6%; with NCI-H460 lung, 97.7%; with HOP-92 NSCLC it was 74.4%; in the test on NCI-H522 lung it was 83%. The growth is 65.7% in the test with A549/ATCC NSCLC; 91.3% in the test with 786-0 renal; 73.3% with COLO 205 colon; 91.7% in the test on DU-145 prostate; 67.9% in the test on K-562 leukemia; 90.5% with MALME-3M melanoma. For the same molecule, the growth was 95.6% with MDA-MB-231 breast; 56.4% in the test with RXF 393 renal; 84.1% in the test with SF-268 CNS; 94.5% in the test with SF-295 CNS; 88.1% in the test with SF-539 CNS; 81.5% in the test with UACC-257 melanoma. The growth in the test with M14 melanoma is 69.7%.

For `c1ccc(Nc2ccccn2)cc1`, the growth is 103% in the test on NCI-H23 lung; 130% with NCI-H226 lung; 106% with NCI-H322M lung; 115% with NCI-H460 lung; 97.9% in the test with HOP-92 NSCLC; 91.7% in the test on NCI-H522 lung. Also, the growth in the test on A549/ATCC NSCLC is 98.9%; in the test on 786-0 renal it was 95.1%; in the test on COLO 205 colon, 99.8%; with DU-145 prostate it was 111%; in the test on K-562 leukemia, 89.5%; in the test with MALME-3M melanoma, 103%. Moreover, the growth is 96.6% in the test on MDA-MB-231 breast; 113% in the test on RXF 393 renal; 115% in the test with SF-268 CNS; 102% with SF-295 CNS; 99.5% in the test on SF-539 CNS; 104% in the test on UACC-257 melanoma. For the same molecule, in the test with M14 melanoma, the growth was 107%.

With `c1ccc(C(=NNc2nc3ccccc3o2)c2ccccn2)nc1`, the growth in the test with NCI-H23 lung is 10.8%; in the test with NCI-H226 lung, -2.97% (active); with NCI-H322M lung, 13.3%; in the test with NCI-H460 lung, 3.05% (active); with HOP-92 NSCLC, 34.4%; in the test on NCI-H522 lung it was 20.9%. The growth was 6.29% (active) with A549/ATCC NSCLC; 6.88% (active) with 786-0 renal; 18% with COLO 205 colon; 20.3% with DU-145 prostate; 10.9% with K-562 leukemia; 19.5% in the test with MALME-3M melanoma. Further, the growth is 29.7% in the test on MDA-MB-231 breast; 16.4% in the test on RXF 393 renal; 7.72% (active) in the test with SF-268 CNS; 0.423% (active) in the test with SF-295 CNS; 2.62% (active) with SF-539 CNS; -1.59% (active) in the test with UACC-257 melanoma. In the test with M14 melanoma, the growth is -4.91% (active).

With `NC(N)=Nc1ccc(/C=C2\C=Cc3ccccc32)cc1`, the growth is 69.9% with NCI-H23 lung; 74.6% in the test on NCI-H226 lung; 70.5% in the test with NCI-H322M lung; 63.5% with NCI-H460 lung; 9.95% (active) with HOP-92 NSCLC; 42.7% in the test on NCI-H522 lung. Moreover, the growth was 78.6% with A549/ATCC NSCLC; 67.3% in the test on 786-0 renal; -77.9% (active) in the test with COLO 205 colon; 80.9% in the test with DU-145 prostate; 13.6% with K-562 leukemia; 88.8% with MALME-3M melanoma. The growth in the test with MDA-MB-231 breast was 42.4%; in the test with RXF 393 renal it was 63.7%; with SF-268 CNS, 64.5%; in the test on SF-295 CNS it was 80.6%; in the test with SF-539 CNS, 81.3%; with UACC-257 melanoma, 77.5%. In addition, the growth in the test with M14 melanoma is 73.4%.

In the case of `NC(=O)CC(NC(=O)COc1ccc(Cl)cc1Cl)C(=O)O` (configuration not stated), the growth in the test with NCI-H23 lung is 101%; in the test with NCI-H226 lung, 102%; in the test on NCI-H322M lung, 102%; in the test with NCI-H460 lung it was 104%; with HOP-92 NSCLC it was 96.4%; with NCI-H522 lung, 98%. Also, the growth in the test on A549/ATCC NSCLC was 106%; in the test on 786-0 renal, 108%; in the test with COLO 205 colon it was 106%; with DU-145 prostate, 104%; in the test with K-562 leukemia it was 103%; in the test with MALME-3M melanoma it was 105%. Also, the growth in the test on MDA-MB-231 breast is 105%; in the test on RXF 393 renal it was 108%; in the test with SF-268 CNS, 101%; in the test on SF-295 CNS, 100%; in the test on SF-539 CNS it was 111%; in the test with UACC-257 melanoma, 107%. In addition, the growth in the test with M14 melanoma is 106%.

As to `CCOC(=O)CSSCC(=O)OCC`, the growth in the test with NCI-H23 lung is 112%; with NCI-H226 lung, 123%; with NCI-H322M lung, 106%; in the test on NCI-H460 lung, 108%; with HOP-92 NSCLC, 103%; in the test with NCI-H522 lung, 99.7%. Besides, the growth in the test with A549/ATCC NSCLC was 98.7%; in the test with 786-0 renal it was 106%; with COLO 205 colon, 113%; with DU-145 prostate, 106%; in the test on K-562 leukemia, 101%; in the test with MALME-3M melanoma, 112%. Moreover, the growth with MDA-MB-231 breast is 107%; in the test on RXF 393 renal it was 128%; in the test with SF-268 CNS, 104%; with SF-295 CNS, 100%; in the test on SF-539 CNS, 95.9%; in the test on UACC-257 melanoma, 94.1%. In the test on M14 melanoma, the growth was 119%.
